# Screening results (PubChem BioAssay)
# D1 potentiator – potentiators of human D1 dopamine receptor. potentiation, % at 10 µM. hit rate 0.036% among 360,000. HEK293 TREx D1 cells, calcium flux, dopamine EC20 potentiation. P21728; in the data active = potentiation above about 30%
# D1 antagonist – antagonists of human D1 dopamine receptor | P21728 | HEK293 TREx D1 cells, calcium flux, dopamine EC80; active compounds read low | activity change, negative = inhibition, % at 10 µM | hit rate 3.2% among 360,000 | AID 504652; in the data active = activity change below about -30%
#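 Allosteric or orthosteric antagonism assessed as attenuation of the calcium response to EC80 dopamine, added 180 s after compound, in induced HEK293 Trex D1 cells loaded with no-wash calcium dye.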
# TRHR PAM – allosteric enhancers of human TRH receptor; enhancement, % at 2 µM; P34981; AID 493056; hit rate 0.66% among 360,000; TRHR cells, fluo-8 calcium fluorescence, EC20 TRH enhancement; in the data active = enhancement above about 30%
# Target sequence (P34981 whole entry, looked up): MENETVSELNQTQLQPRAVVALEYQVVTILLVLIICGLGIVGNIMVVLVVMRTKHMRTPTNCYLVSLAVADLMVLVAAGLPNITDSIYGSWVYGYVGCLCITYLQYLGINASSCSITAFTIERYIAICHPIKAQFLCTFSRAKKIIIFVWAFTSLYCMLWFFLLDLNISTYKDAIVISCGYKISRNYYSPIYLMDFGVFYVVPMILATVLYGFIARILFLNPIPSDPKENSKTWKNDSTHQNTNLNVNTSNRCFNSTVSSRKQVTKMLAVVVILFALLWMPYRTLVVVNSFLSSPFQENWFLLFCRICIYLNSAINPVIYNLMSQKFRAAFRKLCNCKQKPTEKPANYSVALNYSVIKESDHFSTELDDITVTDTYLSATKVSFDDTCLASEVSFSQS
#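 TRHR-expressing cells loaded with fluo-8 calcium dye were read kinetically (ex 480/em 530) during compound addition, then stimulated with an EC20 of TRH (10 nM final). Enhancement of the Gq-mediated intracellular calcium response was scored.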
# GRP78 ERSR act – induces the endoplasmic reticulum stress response in human glioma cells; U87-MG GRP78 promoter luciferase reporter, 16 h; hit rate 0.02% among 420,000; Potency, µM, most hits filed as activators; active = well fitted activation curve with a large enough effect; note: series mostly up to about 76 µM; nearly all actives have a fitted effect of over 35% in size
#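 ERSR induction read as luciferase luminescence (Bright-Glo, 10 min at room temperature) in stably transfected human U87-MG glioma cells exposed to compounds for 16 h, using GRP78 as sensor.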
# TRHR ag – agonists of human TRH receptor; TRHR cells, calcium flux fluo-8, FDSS agonist mode; activation, % at 2 µM; hit rate 0.18% among 360,000
#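 Agonist-mode FDSS calcium read (Ex 480/Em 530, 1 s cycles) in 1536-well TRHR cells with fluo-8 dye, after 10-cycle baseline and 23 nL compound addition; TRH at EC20 (10 nM final) added afterwards for the enhancer phase.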
# D1 agonist – agonists of human D1 dopamine receptor | P21728 | activation, % at 2 µM | HEK293 T-REx D1 cells, calcium flux, agonist mode | hit rate 1% among 360,000
#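 Agonism was scored from calcium flux recorded over 180 s (1 read/s) after pintool compound addition, following a 10-cycle baseline. Cells were inducible force-coupled HEK293 TREx D1, plated overnight at 30 C and loaded with no-wash calcium dye.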
# A number is an active result; n = inactive; x = no result given; ! = not confirmed by another sample. The list is not random: actives were taken first. Their share in the collection is about 4%. Cut-off read from the data, not from the text of the source, unless noted: active = activation above about 30%; inactive = the rest.
SMILES,D1 potentiator,D1 antagonist,TRHR PAM,GRP78 ERSR act,TRHR ag,D1 agonist
CCc1ccc(-c2nc(CN3CCC(C(=O)NCCN(CC)c4ccccc4)CC3)c(C)o2)cc1,n,n,n,n,n,32.2
N#CCC(=O)N/N=C/c1ccccc1Cl,n,n,n,n,n,n
CN(C)Cc1ccccc1Sc1ccc(O)cc1O,n,n,30,n,n,n
Cc1ccc(N2CCN(C(=S)c3ccc(N(C)C)cc3)CC2)cc1,n,n,n,n,n,n
CCOC(=O)C1=C(C)N(C[C@@H]2CC[C@@H](Cc3ccc(-c4ccccc4)cc3)O2)C(=O)NC1c1ccc(SCc2ccco2)c([N+](=O)[O-])c1 (some centres not stated),x,x,x,n,x,x
COc1ccc(C(=O)NC(=S)N2CCN(c3ccccc3OC)CC2)cc1,x,n,n,n,n,n
CCOC(=O)c1oc2ccc(S(=O)(=O)N3CCC(C)CC3)cc2c1C,n,n,n,n,n,n
c1ccc(Cc2noc(CN3CCC(CN4CCOCC4)CC3)n2)cc1,n,n,n,n,n,n
O=C1OCC(CO)(CO)N=C1NNc1ccccc1Cl,n,n,31,n,n,n
O=C(CSCC(=O)NN=Cc1ccccc1)NN=Cc1ccccc1,x,x,x,n,x,x
O=C(C[n+]1cc(-c2ccc(F)cc2)n2c1CCC2)Nc1nc(-c2ccc(F)cc2)cs1,n,-31,n,n,n,n
CC(=O)c1ccc(N2CCN(S(=O)(=O)c3ccc(-c4cc(C(F)(F)F)on4)s3)CC2)cc1,n,-30.8,n,n,n,n
Fc1ccc(-c2ccc(Nc3cccc(F)c3)nn2)cc1,n,-34,n,n,n,n
CC1(C)Cc2c(C#N)c(NCc3ccco3)nc(-c3ccco3)c2CO1,n,n,37,n,n,n
CC/C(=N\Nc1ccc([N+](=O)[O-])cc1[N+](=O)[O-])c1ccc(O)cc1,n,-34.1,n,n,n,n
CC1(C)CC2(CC(C)(C)NC(=O)N2)NC(=O)N1,n,x,n,n,n,n
O=C1C(=C(c2ccccc2)c2ccccc2)Nc2ccccc21,n,n,n,n,n,36
Fc1ccc([C@@H]2CCNC[C@H]2COc2ccc3c(c2)OCO3)cc1,n,-37,n,n,n,59
COc1ccc(C(=O)N(Cc2ccccc2)c2cccc(C)c2)cc1,n,n,n,n,n,n
Cc1ccc2c(c1)C(Cc1ccccc1F)C(=O)N2 (configuration not stated),n,-46.3,n,n,n,n
CN(CCC#N)C(=O)COC(=O)c1nn(-c2ccccc2)c(=O)c2ccccc12,n,n,n,n,n,n
O=c1[nH][nH]cc1C=Nc1ccc(Cl)cc1,n,n,n,n,n,n
Cc1ccc(-c2csc(NC(=O)CSc3nc4ccccc4o3)n2)cc1,n,-35,n,n,n,n
O=C(Nc1cc2c3c(c1)CC(=O)N3CCC2)c1ccccc1Br,n,n,34,n,n,n
COc1ccccc1NC(=O)c1c(C)cc(C)nc1SCC(=O)Nc1cccc(C)c1,n,n,n,n,n,72.3
SMILES,D1 potentiator,D1 antagonist,TRHR PAM,GRP78 ERSR act,TRHR ag,D1 agonist
COc1cc(Nc2nc3ccccc3nc2NS(=O)(=O)c2ccc([N+](=O)[O-])cc2)cc(OC)c1OC,n,-74.1,n,n,n,n
CCOc1ccccc1N1CCN(C(=O)Nc2ccc(F)c(Cl)c2)CC1,n,n,n,n,n,n
COc1ccc(OC)c(NS(=O)(=O)c2c(C)nc3sccn3c2=O)c1,n,n,n,n,n,n
O=C(O)COc1ccccc1/C=N/NC(=O)Cc1csc(Nc2cccc(C(F)(F)F)c2)n1,n,n,36,n,n,n
COc1ccc(C)cc1NC(=O)CCN1CCN(c2ccccc2F)CC1,n,-45,n,n,n,n
CCCNC(=O)CN1C(=O)c2c(c3ccccc3n2C)C1c1ccc(OC)cc1 (configuration not stated),n,n,n,n,n,n
Cc1ccc(C(=O)Nc2ccc(C)c(S(=O)(=O)N3CCOCC3)c2)c(C)c1,n,-42,n,n,n,n
CCCC1=C(C(=O)OCC)C(c2ccc(OC)c(C)c2OC)C(C#N)=C(N)O1 (configuration not stated),n,n,n,n,n,56
